# From paper PMC7862700, “An all-to-all approach to the identification of sequence-specific readers for epigenetic DNA modifications on cytosine”
# Key:
# Test in all cases: DAPPL (digital affinity profiling via proximity ligation, sequencing); 10 mM Tris-HCl pH 7.5, 50 mM NaCl, 1 mM DTT, 4% glycerol, room temperature, 30 min; GST-TFs on glutathione beads, 16-mer random dsDNA library, 0.1% formaldehyde crosslink after washing; high values mean tight binding
# Conditions in all cases: protein: recombinant; tags: N-terminal GST; dsDNA, one strand shown
# [1] = target: T1, ERF (Homo sapiens, UniProt P50548 1-548)
# T1 sequence: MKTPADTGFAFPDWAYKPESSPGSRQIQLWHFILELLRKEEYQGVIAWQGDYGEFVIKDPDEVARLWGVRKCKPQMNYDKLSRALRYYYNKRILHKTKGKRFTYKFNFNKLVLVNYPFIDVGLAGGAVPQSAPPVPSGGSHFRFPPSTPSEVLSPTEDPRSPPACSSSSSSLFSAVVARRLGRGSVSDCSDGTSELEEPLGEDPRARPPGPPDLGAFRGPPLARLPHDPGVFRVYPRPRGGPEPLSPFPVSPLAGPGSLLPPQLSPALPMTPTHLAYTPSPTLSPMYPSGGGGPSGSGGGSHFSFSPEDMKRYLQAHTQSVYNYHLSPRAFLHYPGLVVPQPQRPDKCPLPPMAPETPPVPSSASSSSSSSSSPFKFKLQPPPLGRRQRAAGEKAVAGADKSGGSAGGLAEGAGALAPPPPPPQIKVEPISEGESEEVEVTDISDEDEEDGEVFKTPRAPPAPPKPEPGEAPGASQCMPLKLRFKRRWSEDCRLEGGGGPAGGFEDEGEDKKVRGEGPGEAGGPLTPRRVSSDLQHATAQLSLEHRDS
# Outline: (§1)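 Yeast served to express human transcription factors as GST fusions, which were then captured on glutathione beads and labelled with DNA barcodes. Pooled with a tag-only sample, they were incubated with 200 nmole of a 16-mer random double-stranded DNA library for 30 min at room temperature in Tris/NaCl/DTT/glycerol buffer, washed, crosslinked with 0.1% formaldehyde, ligated by proximity, amplified by PCR and sequenced. Dividing each hexamer's read frequency for a factor by its frequency for the tag-only sample gives the binding signal.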
# [2] = target: T2, ETV3L (Homo sapiens, UniProt Q6ZN32 1-361)
# T2 sequence: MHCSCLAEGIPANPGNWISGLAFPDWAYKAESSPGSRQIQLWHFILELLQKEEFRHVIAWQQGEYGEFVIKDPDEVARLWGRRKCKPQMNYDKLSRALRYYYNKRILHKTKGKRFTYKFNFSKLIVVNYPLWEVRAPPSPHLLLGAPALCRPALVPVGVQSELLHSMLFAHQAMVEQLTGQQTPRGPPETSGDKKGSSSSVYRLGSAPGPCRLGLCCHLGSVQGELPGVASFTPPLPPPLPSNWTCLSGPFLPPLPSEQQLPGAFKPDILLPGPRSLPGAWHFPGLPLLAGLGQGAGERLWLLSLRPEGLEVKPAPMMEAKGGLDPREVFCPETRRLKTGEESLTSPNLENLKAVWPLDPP
# Outline: as §1
# [3] = target: T3, ETS2 (Homo sapiens, UniProt P15036 1-469)
# T3 sequence: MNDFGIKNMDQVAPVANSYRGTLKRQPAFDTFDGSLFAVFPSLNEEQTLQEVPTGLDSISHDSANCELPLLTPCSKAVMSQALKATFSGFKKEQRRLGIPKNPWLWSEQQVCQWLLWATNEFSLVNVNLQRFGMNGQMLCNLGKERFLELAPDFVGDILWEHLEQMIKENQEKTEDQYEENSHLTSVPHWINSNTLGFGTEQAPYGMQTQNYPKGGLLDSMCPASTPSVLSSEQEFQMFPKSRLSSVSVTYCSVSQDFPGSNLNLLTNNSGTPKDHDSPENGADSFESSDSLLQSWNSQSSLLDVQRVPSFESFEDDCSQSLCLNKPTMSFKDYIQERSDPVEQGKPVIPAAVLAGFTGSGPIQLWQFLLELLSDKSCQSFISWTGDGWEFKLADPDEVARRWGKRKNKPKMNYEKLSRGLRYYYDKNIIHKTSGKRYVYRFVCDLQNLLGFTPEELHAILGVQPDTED
# Outline: as §1
# [4] = target: T4, SPDEF (Homo sapiens, UniProt O95238 1-335)
# T4 sequence: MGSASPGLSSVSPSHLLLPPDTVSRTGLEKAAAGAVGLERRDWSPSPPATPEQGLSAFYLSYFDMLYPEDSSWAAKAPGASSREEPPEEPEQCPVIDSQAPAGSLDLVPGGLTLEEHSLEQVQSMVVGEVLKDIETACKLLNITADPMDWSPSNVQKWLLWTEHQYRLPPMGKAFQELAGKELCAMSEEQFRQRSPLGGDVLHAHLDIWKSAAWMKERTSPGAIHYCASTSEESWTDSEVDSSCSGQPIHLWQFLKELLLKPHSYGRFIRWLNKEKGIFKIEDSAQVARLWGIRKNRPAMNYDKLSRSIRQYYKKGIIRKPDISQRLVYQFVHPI
# Outline: as §1
# [5] = target: T5, ETV7 (Homo sapiens, UniProt Q9Y603 1-341)
# T5 sequence: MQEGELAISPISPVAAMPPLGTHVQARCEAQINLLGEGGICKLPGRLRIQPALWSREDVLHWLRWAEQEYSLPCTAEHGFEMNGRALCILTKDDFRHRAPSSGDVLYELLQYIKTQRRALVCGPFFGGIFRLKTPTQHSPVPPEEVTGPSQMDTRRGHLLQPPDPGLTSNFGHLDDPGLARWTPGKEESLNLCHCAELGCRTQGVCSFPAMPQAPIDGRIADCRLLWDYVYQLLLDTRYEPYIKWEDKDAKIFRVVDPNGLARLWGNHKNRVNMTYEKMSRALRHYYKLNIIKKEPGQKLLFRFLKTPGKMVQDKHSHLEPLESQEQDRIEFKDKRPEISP
# Outline: as §1
# [6] = target: T6, ELF5 (Homo sapiens, UniProt Q9UKW6-2 1-255)
# T6 sequence: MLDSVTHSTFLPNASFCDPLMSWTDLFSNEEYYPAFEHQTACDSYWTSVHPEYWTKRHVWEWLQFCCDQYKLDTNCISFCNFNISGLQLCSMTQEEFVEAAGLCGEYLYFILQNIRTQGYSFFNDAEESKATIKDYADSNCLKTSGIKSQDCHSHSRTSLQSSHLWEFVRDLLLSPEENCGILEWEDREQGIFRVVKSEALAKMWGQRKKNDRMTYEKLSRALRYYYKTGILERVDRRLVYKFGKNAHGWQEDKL
# Outline: as §1
# [7] = target: T7, ETV3 (Homo sapiens, UniProt P41162-2 1-143)
# T7 sequence: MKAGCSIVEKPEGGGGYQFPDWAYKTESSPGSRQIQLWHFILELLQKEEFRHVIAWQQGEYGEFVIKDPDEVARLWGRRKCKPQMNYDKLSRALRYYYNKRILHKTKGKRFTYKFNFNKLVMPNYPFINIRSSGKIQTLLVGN
# Outline: as §1
# [8] = target: ETV6 (Homo sapiens, UniProt P41212 1-452)
# Sequence of ETV6 (P41212 whole entry): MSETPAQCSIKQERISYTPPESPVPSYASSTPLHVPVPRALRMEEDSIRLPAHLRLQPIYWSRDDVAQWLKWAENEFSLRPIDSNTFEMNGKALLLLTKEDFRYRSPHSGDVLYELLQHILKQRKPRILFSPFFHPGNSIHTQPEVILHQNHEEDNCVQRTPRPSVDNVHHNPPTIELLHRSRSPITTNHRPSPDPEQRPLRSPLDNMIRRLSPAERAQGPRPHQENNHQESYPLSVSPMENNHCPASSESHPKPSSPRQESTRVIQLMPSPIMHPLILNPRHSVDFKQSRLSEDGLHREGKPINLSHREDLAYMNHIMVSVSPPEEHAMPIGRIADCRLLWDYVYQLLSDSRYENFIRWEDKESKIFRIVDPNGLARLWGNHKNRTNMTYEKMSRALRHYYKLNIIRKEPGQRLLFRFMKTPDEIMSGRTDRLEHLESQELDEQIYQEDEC
# Outline: as §1
Sequence,binding signal [1],binding signal [2],binding signal [3],binding signal [4],binding signal [5],binding signal [6],binding signal [7],binding signal [8]
GCACCC,"1.21 fold enrichment (6-mer frequency, TF over GST control)","1.23 fold enrichment (6-mer frequency, TF over GST control)","1.16 fold enrichment (6-mer frequency, TF over GST control)","1.17 fold enrichment (6-mer frequency, TF over GST control)","1.12 fold enrichment (6-mer frequency, TF over GST control)","1.17 fold enrichment (6-mer frequency, TF over GST control)","1.24 fold enrichment (6-mer frequency, TF over GST control)","1.09 fold enrichment (6-mer frequency, TF over GST control)"
TACATC,"1.63 fold enrichment (6-mer frequency, TF over GST control)","1.55 fold enrichment (6-mer frequency, TF over GST control)","1.66 fold enrichment (6-mer frequency, TF over GST control)","2.97 fold enrichment (6-mer frequency, TF over GST control)","1.59 fold enrichment (6-mer frequency, TF over GST control)","1.81 fold enrichment (6-mer frequency, TF over GST control)","1.68 fold enrichment (6-mer frequency, TF over GST control)","1.57 fold enrichment (6-mer frequency, TF over GST control)"
ATCATA,"1.12 fold enrichment (6-mer frequency, TF over GST control)","1.12 fold enrichment (6-mer frequency, TF over GST control)","1.03 fold enrichment (6-mer frequency, TF over GST control)","1.03 fold enrichment (6-mer frequency, TF over GST control)","1.1 fold enrichment (6-mer frequency, TF over GST control)","1.11 fold enrichment (6-mer frequency, TF over GST control)","1.09 fold enrichment (6-mer frequency, TF over GST control)","1.1 fold enrichment (6-mer frequency, TF over GST control)"
ATTGCC,"1.15 fold enrichment (6-mer frequency, TF over GST control)","1.34 fold enrichment (6-mer frequency, TF over GST control)","1.25 fold enrichment (6-mer frequency, TF over GST control)","1.18 fold enrichment (6-mer frequency, TF over GST control)","1.22 fold enrichment (6-mer frequency, TF over GST control)","1.22 fold enrichment (6-mer frequency, TF over GST control)","1.31 fold enrichment (6-mer frequency, TF over GST control)","1.26 fold enrichment (6-mer frequency, TF over GST control)"
TACTCG,"1.3 fold enrichment (6-mer frequency, TF over GST control)","1.27 fold enrichment (6-mer frequency, TF over GST control)","1.28 fold enrichment (6-mer frequency, TF over GST control)","1.2 fold enrichment (6-mer frequency, TF over GST control)","1.27 fold enrichment (6-mer frequency, TF over GST control)","1.25 fold enrichment (6-mer frequency, TF over GST control)","1.28 fold enrichment (6-mer frequency, TF over GST control)","1.28 fold enrichment (6-mer frequency, TF over GST control)"
AACGAC,"1.14 fold enrichment (6-mer frequency, TF over GST control)","1.15 fold enrichment (6-mer frequency, TF over GST control)","1.19 fold enrichment (6-mer frequency, TF over GST control)","1.16 fold enrichment (6-mer frequency, TF over GST control)","1.07 fold enrichment (6-mer frequency, TF over GST control)","1.18 fold enrichment (6-mer frequency, TF over GST control)","1.11 fold enrichment (6-mer frequency, TF over GST control)","1.19 fold enrichment (6-mer frequency, TF over GST control)"
GTGCTC,"1.28 fold enrichment (6-mer frequency, TF over GST control)","1.19 fold enrichment (6-mer frequency, TF over GST control)","1.26 fold enrichment (6-mer frequency, TF over GST control)","1.05 fold enrichment (6-mer frequency, TF over GST control)","1.25 fold enrichment (6-mer frequency, TF over GST control)","1.22 fold enrichment (6-mer frequency, TF over GST control)","1.25 fold enrichment (6-mer frequency, TF over GST control)","1.32 fold enrichment (6-mer frequency, TF over GST control)"
ATCTTT,"1.22 fold enrichment (6-mer frequency, TF over GST control)","1.34 fold enrichment (6-mer frequency, TF over GST control)","1.18 fold enrichment (6-mer frequency, TF over GST control)","1.17 fold enrichment (6-mer frequency, TF over GST control)","1.13 fold enrichment (6-mer frequency, TF over GST control)","1.21 fold enrichment (6-mer frequency, TF over GST control)","1.21 fold enrichment (6-mer frequency, TF over GST control)","1.2 fold enrichment (6-mer frequency, TF over GST control)"
AAGTGG,"1.24 fold enrichment (6-mer frequency, TF over GST control)","1.17 fold enrichment (6-mer frequency, TF over GST control)","1.19 fold enrichment (6-mer frequency, TF over GST control)","1.06 fold enrichment (6-mer frequency, TF over GST control)","1.31 fold enrichment (6-mer frequency, TF over GST control)","1.24 fold enrichment (6-mer frequency, TF over GST control)","1.23 fold enrichment (6-mer frequency, TF over GST control)","1.3 fold enrichment (6-mer frequency, TF over GST control)"
TACCCA,"1.18 fold enrichment (6-mer frequency, TF over GST control)","1.06 fold enrichment (6-mer frequency, TF over GST control)","1.17 fold enrichment (6-mer frequency, TF over GST control)","1.09 fold enrichment (6-mer frequency, TF over GST control)","1.07 fold enrichment (6-mer frequency, TF over GST control)","1.09 fold enrichment (6-mer frequency, TF over GST control)","1.06 fold enrichment (6-mer frequency, TF over GST control)","1 fold enrichment (6-mer frequency, TF over GST control)"
AACAGG,"1.16 fold enrichment (6-mer frequency, TF over GST control)","1.15 fold enrichment (6-mer frequency, TF over GST control)","1.13 fold enrichment (6-mer frequency, TF over GST control)","1.31 fold enrichment (6-mer frequency, TF over GST control)","1.15 fold enrichment (6-mer frequency, TF over GST control)","1.24 fold enrichment (6-mer frequency, TF over GST control)","1.25 fold enrichment (6-mer frequency, TF over GST control)","1.29 fold enrichment (6-mer frequency, TF over GST control)"
CCGCAA,"1.19 fold enrichment (6-mer frequency, TF over GST control)","1.23 fold enrichment (6-mer frequency, TF over GST control)","1.47 fold enrichment (6-mer frequency, TF over GST control)","1.36 fold enrichment (6-mer frequency, TF over GST control)","1.32 fold enrichment (6-mer frequency, TF over GST control)","1.39 fold enrichment (6-mer frequency, TF over GST control)","1.3 fold enrichment (6-mer frequency, TF over GST control)","1.33 fold enrichment (6-mer frequency, TF over GST control)"
CTCCAT,"1.37 fold enrichment (6-mer frequency, TF over GST control)","1.21 fold enrichment (6-mer frequency, TF over GST control)","1.36 fold enrichment (6-mer frequency, TF over GST control)","1.39 fold enrichment (6-mer frequency, TF over GST control)","1.13 fold enrichment (6-mer frequency, TF over GST control)","1.24 fold enrichment (6-mer frequency, TF over GST control)","1.27 fold enrichment (6-mer frequency, TF over GST control)","1.35 fold enrichment (6-mer frequency, TF over GST control)"
TTTGGA,"1.2 fold enrichment (6-mer frequency, TF over GST control)","1.21 fold enrichment (6-mer frequency, TF over GST control)","1.19 fold enrichment (6-mer frequency, TF over GST control)","1.23 fold enrichment (6-mer frequency, TF over GST control)","1.3 fold enrichment (6-mer frequency, TF over GST control)","1.15 fold enrichment (6-mer frequency, TF over GST control)","1.19 fold enrichment (6-mer frequency, TF over GST control)","1.15 fold enrichment (6-mer frequency, TF over GST control)"
TAGCAA,"1.28 fold enrichment (6-mer frequency, TF over GST control)","1.22 fold enrichment (6-mer frequency, TF over GST control)","1.26 fold enrichment (6-mer frequency, TF over GST control)","1.23 fold enrichment (6-mer frequency, TF over GST control)","1.25 fold enrichment (6-mer frequency, TF over GST control)","1.23 fold enrichment (6-mer frequency, TF over GST control)","1.34 fold enrichment (6-mer frequency, TF over GST control)","1.29 fold enrichment (6-mer frequency, TF over GST control)"
